In the supplement of paper PMC9694430:

Tests used:
Assay in all cases: thermal shift delta Tm vs DMSO control; higher = stronger stabilization (binding)
Conditions in all cases: 12.5 µM; protein concentration 2 µM
LOC_OS01G57100-cb003 = tested on: LOC_OS01G57100-cb003
In short: (§1)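 Heating from 25°C to 95°C at 0.05°C/s, fluorescence was recorded for 19.5 μl wells of 2 μM E. coli-expressed, purified rice kinase domain in 100 mM potassium phosphate pH 7.5, 150 mM NaCl, 10% glycerol and 5 × SYPRO Orange with compound in DMSO. Boltzmann fits gave melting temperatures for this differential scanning fluorimetry assay. The shift reported is the mean of three replicates against the DMSO-only protein.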

LOC_OS01G60330-cb001 = tested on: LOC_OS01G60330-cb001
In short: as §1

LOC_OS01G60700-cb002 = tested on: LOC_OS01G60700-cb002
In short: as §1

LOC_OS01G63280-cb003 = tested on: LOC_OS01G63280-cb003
In short: as §1

LOC_OS01G67340-cb003 = tested on: LOC_OS01G67340-cb003
In short: as §1

LOC_OS01G70970-cb002 = tested on: LOC_OS01G70970-cb002
In short: as §1

LOC_OS02G07810-cb001 = tested on: LOC_OS02G07810-cb001
In short: as §1

LOC_OS02G08530-cb003 = tested on: LOC_OS02G08530-cb003
In short: as §1

LOC_OS02G14120-cb001 = tested on: LOC_OS02G14120-cb001
In short: as §1

LOC_OS02G17970-cb001 = tested on: LOC_OS02G17970-cb001
In short: as §1

LOC_OS02G45750-cb003 = tested on: LOC_OS02G45750-cb003
In short: as §1

LOC_OS02G54510-cb004 = tested on: LOC_OS02G54510-cb004
In short: as §1

LOC_OS03G04050-cb001 = tested on: LOC_OS03G04050-cb001
In short: as §1

LOC_OS03G12390-cb001 = tested on: LOC_OS03G12390-cb001
In short: as §1

LOC_OS03G27990-cb004 = tested on: LOC_OS03G27990-cb004
In short: as §1

LOC_OS03G50450-cb001 = tested on: LOC_OS03G50450-cb001
In short: as §1

LOC_OS03G50810-cb003 = tested on: LOC_OS03G50810-cb003
In short: as §1

LOC_OS04G35114-cb001 = tested on: LOC_OS04G35114-cb001
In short: as §1

LOC_OS04G38480-cb003 = tested on: T1, LOC_OS04G38480-cb003
T1 sequence (whole entry): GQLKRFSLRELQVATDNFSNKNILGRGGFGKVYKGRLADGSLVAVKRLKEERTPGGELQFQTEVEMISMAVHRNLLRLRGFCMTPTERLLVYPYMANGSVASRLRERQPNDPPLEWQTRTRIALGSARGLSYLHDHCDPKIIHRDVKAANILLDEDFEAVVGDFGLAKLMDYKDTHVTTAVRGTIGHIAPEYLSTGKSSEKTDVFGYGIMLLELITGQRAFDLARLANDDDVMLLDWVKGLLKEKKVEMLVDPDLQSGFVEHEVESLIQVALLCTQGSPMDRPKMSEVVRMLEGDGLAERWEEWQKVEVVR
In short: as §1

LOC_OS04G41100-cb001 = tested on: T2, LOC_OS04G41100-cb001
T2 sequence (whole entry): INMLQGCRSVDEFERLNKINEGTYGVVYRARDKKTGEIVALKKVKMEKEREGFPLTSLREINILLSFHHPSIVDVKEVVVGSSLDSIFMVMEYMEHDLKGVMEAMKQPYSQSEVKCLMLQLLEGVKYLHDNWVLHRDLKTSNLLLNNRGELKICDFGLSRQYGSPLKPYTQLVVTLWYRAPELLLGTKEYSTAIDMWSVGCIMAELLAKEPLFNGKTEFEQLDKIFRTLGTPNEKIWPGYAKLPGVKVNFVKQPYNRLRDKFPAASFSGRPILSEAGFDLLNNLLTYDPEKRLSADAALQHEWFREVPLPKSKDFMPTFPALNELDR
In short: as §1
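Further: purified Escherichia coli-expressed rice kinase domain construct.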

| SMILES | thermal shift delta Tm (LOC_OS01G57100-cb003) | thermal shift delta Tm (LOC_OS01G60330-cb001) | thermal shift delta Tm (LOC_OS01G60700-cb002) | thermal shift delta Tm (LOC_OS01G63280-cb003) | thermal shift delta Tm (LOC_OS01G67340-cb003) | thermal shift delta Tm (LOC_OS01G70970-cb002) | thermal shift delta Tm (LOC_OS02G07810-cb001) | thermal shift delta Tm (LOC_OS02G08530-cb003) | thermal shift delta Tm (LOC_OS02G14120-cb001) | thermal shift delta Tm (LOC_OS02G17970-cb001) | thermal shift delta Tm (LOC_OS02G45750-cb003) | thermal shift delta Tm (LOC_OS02G54510-cb004) | thermal shift delta Tm (LOC_OS03G04050-cb001) | thermal shift delta Tm (LOC_OS03G12390-cb001) | thermal shift delta Tm (LOC_OS03G27990-cb004) | thermal shift delta Tm (LOC_OS03G50450-cb001) | thermal shift delta Tm (LOC_OS03G50810-cb003) | thermal shift delta Tm (LOC_OS04G35114-cb001) | thermal shift delta Tm (LOC_OS04G38480-cb003) | thermal shift delta Tm (LOC_OS04G41100-cb001) |
| --- | --- | --- | --- | --- | --- | --- | --- | --- | --- | --- | --- | --- | --- | --- | --- | --- | --- | --- | --- | --- |
| Cc1cc(Nc2cc(Cl)nc(Oc3ccc([N+](=O)[O-])cc3)n2)n[nH]1 [Autophinib] | 1.52 °C | 0.66 °C | -0.44 °C | 0.94 °C | 0.51 °C | 1.07 °C | -0.12 °C | 0.84 °C | 0.42 °C | 0.46 °C | 1.3 °C | 0.33 °C | 0.63 °C | 0.34 °C | 0.56 °C | 0.75 °C | 0.7 °C | 0.47 °C | 1.06 °C | 1.26 °C |
| N#Cc1cccc(-c2c[nH]c3ncnc(N4CCOCC4)c23)c1 | 1.38 °C | 0.98 °C | 0.99 °C | 4.38 °C | 1.62 °C | 0.07 °C | 0.61 °C | 2.7 °C | 3.85 °C | 0.73 °C | 3.36 °C | 0.44 °C | 0.26 °C | 3.14 °C | 0.37 °C | -0.1 °C | 2.96 °C | 5.02 °C | 1.08 °C | 0.06 °C |
| O=C(c1cccc(Cl)c1F)N1CCN(Cc2cccc(Nc3nccs3)n2)CC1 | 1.37 °C | 0.61 °C | 1.32 °C | 0.37 °C | 0.2 °C | 0.46 °C | 1.01 °C | 2.51 °C | 9.07 °C | -0.27 °C | 0.38 °C | 0.15 °C | 0.55 °C | 0.36 °C | 0.38 °C | 0.14 °C | 1.09 °C | 7 °C | 2.88 °C | 0.42 °C |
| CC(C)(C)c1cc(NC(=O)Nc2ccc(Oc3ccnc4[nH]c(=O)cnc34)cc2F)n(-c2ccccc2)n1 | 1.77 °C | 1.69 °C | 1.38 °C | 10.7 °C | 0.45 °C | 0.73 °C | 0.8 °C | 1.22 °C | 4.49 °C | 2.69 °C | 8.1 °C | 3.28 °C | 0.21 °C | 4.04 °C | 0.22 °C | 0.17 °C | 2.66 °C | 0.44 °C | 2.2 °C | 7.51 °C |
| N#Cc1c(O)c2c(-c3ccc(-c4ccccc4O)cc3)csc2[nH]c1=O | 3.04 °C | 1.32 °C | 1.46 °C | 0.82 °C | 0.95 °C | 0.52 °C | 1.91 °C | 1.2 °C | 0.5 °C | 1.96 °C | 1.29 °C | 0.51 °C | 0.84 °C | 0.75 °C | 0.45 °C | 0.66 °C | 0.88 °C | 0.58 °C | 1.99 °C | 0.62 °C |
| COc1cc2nccc(Oc3ccc(NC(=O)C4(C(=O)Nc5ccc(F)cc5)CC4)cc3)c2cc1OC [Cabozantinib malate (XL184)] | 1.34 °C | 0.89 °C | 1.35 °C | 0.47 °C | 0.53 °C | 0.57 °C | 1.09 °C | 1.12 °C | 0.46 °C | 0.98 °C | 0.86 °C | 0.27 °C | 0.7 °C | 0.1 °C | 0.34 °C | 0.45 °C | 0.59 °C | 0.52 °C | 1.59 °C | 0.69 °C |
| Cc1cc(Nc2ncc(Cl)c(Nc3ccccc3S(=O)(=O)C(C)C)n2)c(OC(C)C)cc1C1CCNCC1 [Ceritinib (LDK378)] | 1.94 °C | 0.68 °C | 1.4 °C | 0.34 °C | 0.19 °C | 0.94 °C | 0.36 °C | 5.56 °C | 1.28 °C | 0.2 °C | 0.68 °C | 0.09 °C | 0.7 °C | 2.72 °C | 0.52 °C | 0.56 °C | 0.58 °C | 0.66 °C | 1 °C | 0.26 °C |
| C[C@@H]1COCCN1c1cc(C2([S@](C)(=N)=O)CC2)nc(-c2cc[nH]c3nccc2-3)n1 | 0.97 °C | 0.61 °C | 0.22 °C | -0.13 °C | 0.47 °C | 0.14 °C | 0.56 °C | 0.49 °C | 0.92 °C | 0.47 °C | 0.39 °C | 0.1 °C | 0.32 °C | -0.31 °C | 0.13 °C | 0.46 °C | 0.2 °C | 2.45 °C | 0.68 °C | 0.52 °C |
| CC(C)n1nc(-c2ccc3oc(N)nc3c2)c2c(N)ncnc21 | 0.15 °C | 0.88 °C | 0.9 °C | 0.99 °C | 0.39 °C | 0.54 °C | 0.31 °C | 1.77 °C | 1.77 °C | 1.04 °C | 6.62 °C | 0.93 °C | 0.38 °C | 0.67 °C | 1.24 °C | 0.47 °C | 0.61 °C | 5.42 °C | 0.87 °C | 0.38 °C |
| CC(C)S(=O)(=O)c1ccc2nccc(Nc3ccc4scnc4c3)c2c1 | 1.27 °C | 0.31 °C | 0.69 °C | 0.17 °C | 0.82 °C | 0.33 °C | -0.59 °C | 1.18 °C | 1.58 °C | 1.42 °C | 1.88 °C | 0.89 °C | 0.51 °C | 0.9 °C | 0.22 °C | 0.37 °C | 0.61 °C | 2.38 °C | 2.44 °C | 0.32 °C |
| Cc1csc(-c2nnc(Nc3ccc(Oc4ncccc4-c4ccnc(N)n4)cc3)c3ccccc23)c1 | 2.43 °C | -0.58 °C | 0.56 °C | 14 °C | 0.96 °C | 0.74 °C | 1.36 °C | 4.38 °C | 3.75 °C | 1.17 °C | 1.33 °C | 0.9 °C | 0.3 °C | 0.26 °C | 0.96 °C | 0.26 °C | 0.96 °C | 1.18 °C | 2.54 °C | 1.68 °C |
| C[C@@H]1COCCN1c1cc(=O)n2c(n1)N(Cc1cncc(Cl)c1)[C@H](C(F)(F)F)CC2 | 1.19 °C | 1.13 °C | 1.05 °C | 0.61 °C | 0.35 °C | 0.33 °C | 0.77 °C | 0.7 °C | 0.82 °C | 1.7 °C | 0.59 °C | 0.31 °C | 0.37 °C | 0.19 °C | 0.22 °C | 0.04 °C | 0.46 °C | 0.41 °C | 1.55 °C | 0.39 °C |
